Measured values taken from PubChem BioAssay AID1259412 (Laboratorio de Genomica e Expressao (LGE), UNICAMP, 2018).

Assay: AOX inhibitors, oxygen consumption, profiling panel (AID 1259412);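 further: growth monitored over 72 h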
Details: AOX-dependent respiration, O2 uptake; measured here: growth, AOX-dependent treatment condition; at 500 µM; stronger effect = lower value

| Structure (SMILES) | growth (% of control) [%] |
| --- | --- |
| O=C(Nc1cccc(C(F)(F)F)c1)c1cccc(F)c1 | 7.63 |
| N#Cc1cccc(C(=O)Nc2cccc(Br)c2)c1 | 62.4 |
| O=C(Nc1cccc(I)c1)c1cccc(I)c1 | 87.3 |
| O=C(Nc1cccc(I)c1)c1cccc(Cl)c1 | 63.1 |
| O=C(Nc1cccc(NC(=O)c2ccccc2)c1)c1ccccc1 | 106 |
| COc1cc(NC(=O)c2cccc(F)c2)cc(OC)c1OC | 92.8 |
| COc1cccc(C(=O)Nc2ccccc2)c1 | 43.8 |
| COc1cccc(C(=O)Nc2cccc(Br)c2)c1 | 51.9 |
| O=C(Nc1cccc(F)c1)c1cccc(Cl)c1 | 3.11 |
| O=C(Nc1cccc([N+](=O)[O-])c1)c1cccc(Cl)c1 | 84.5 |
| O=C(Nc1cccc(C(F)(F)F)c1)c1ccccc1 | 38.9 |
| N#Cc1cccc(C(=O)Nc2ccc(N3CCOCC3)cc2)c1 | 96.5 |
| Nc1cccc(S(=O)(=O)c2cccc(NC(=O)c3ccccc3)c2)c1 | 93.3 |
| N#Cc1cccc(C(=O)Nc2cccc(Cl)c2)c1 | 54.1 |
| COc1cc(NC(=O)c2cccc(Br)c2)cc(OC)c1OC | 90.6 |
| O=C(Nc1cccc(Cl)c1)c1ccccc1 | 46.9 |
| N#Cc1cccc(C(=O)Nc2cccc([N+](=O)[O-])c2)c1 | 91.7 |
| Cc1cccc(C(=O)Nc2cccc(Br)c2)c1 | 26.6 |
| O=C(Nc1cccc(C(F)(F)F)c1)c1cccc(I)c1 | 49.4 |
| O=C(Nc1cccc(F)c1)c1ccccc1 | 83 |
| O=C(Nc1cccc(F)c1)c1cccc(Br)c1 | 23.1 |
| Cc1cccc(C(=O)Nc2ccccc2)c1 | 50 |
| O=C(NCc1ccc2c(c1)OCO2)c1cccc(Br)c1 | 88 |
